Some test systems named below: T-47D breast; BT-549 breast; MDA-MB-435 melanoma; SW-620 colon; MCF7 breast; HCT-116 colon; HCC-2998 colon; KM12 colon.
What all share (assay): NCI-60 one-dose screen, 48 h (100 = growth as untreated, 0 = no growth, -100 = all killed)
What all share (conditions): 10 µM unless noted

Each structure is given as a SMILES string. This is part of a sample that, as a whole, favours compounds with a hit. Of some 83,000 tested, about 20% had one in any assay.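 A percent growth of 40 corresponds to 60% growth inhibition; 0 means no net growth; -100 means all cells died. Active threshold: below 10.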 Values without a mark were called inactive. Active and inactive are the calls of the source.

As to `COc1c(B(O)O)cc(F)cc1-c1nc2ccc3[nH]ncc3c2c2c1CCCC2`, the growth in the experiment on T-47D breast is 14%; in the experiment on BT-549 breast, -35.5% (active); in the experiment on MDA-MB-435 melanoma, 16.4%; in the experiment with SW-620 colon it was 5.71% (active); with MCF7 breast it was 4.26% (active); in the experiment with HCT-116 colon, 3.48% (active). The values for the growth in the experiment on HCC-2998 colon and with KM12 colon were 5.31% (active) and -3.54% (active), respectively.

Turning to `c1cc2nc(-c3cn[nH]c3)c3c(c2cc1-c1cn[nH]c1)C1CCC3C1` (stereo not drawn), the growth in the experiment on T-47D breast is 37.6%; with BT-549 breast it was 62%; in the experiment with MDA-MB-435 melanoma it was 75.3%; in the experiment with SW-620 colon, 77.5%; in the experiment with MCF7 breast, 49.2%; in the experiment with HCT-116 colon, 61.5%. Besides, the growth in the experiment with HCC-2998 colon is 84.5%; in the experiment on KM12 colon, 37.8%.

For `NC1=C(c2nn[nH]n2)C(c2ccccc2Cl)c2ccc3ccccc3c2O1` (stereo not drawn), the growth with T-47D breast is 69.3%; in the experiment on BT-549 breast, 93.1%; in the experiment with MDA-MB-435 melanoma, -10.3% (active); in the experiment with SW-620 colon, 48.8%; in the experiment on MCF7 breast it was 41.3%; in the experiment with HCT-116 colon, 63.1%. The growth in the experiment on HCC-2998 colon was 98.6%; in the experiment on KM12 colon, 60.4%.

As to `BrCCCc1n(Cc2ccc3ccccc3c2)c2ccccc2[n+]1Cc1ccc2ccccc2c1`, the growth was -10.9% (active) with T-47D breast; -73.5% (active) with BT-549 breast; -96.5% (active) in the experiment on MDA-MB-435 melanoma; -81.5% (active) in the experiment with SW-620 colon; -74.7% (active) with MCF7 breast; -89.7% (active) in the experiment on HCT-116 colon. The figures for the growth in the experiment with HCC-2998 colon and with KM12 colon were -90.1% (active) and -89.7% (active), respectively.

For `O=C(N/N=C/c1ccc(Cl)cc1)c1ccc(C(F)(F)F)nc1Nc1cccc(C(F)(F)F)c1`, the growth is 3.73% (active) with T-47D breast; 9.33% (active) with BT-549 breast; 34.8% in the experiment on MDA-MB-435 melanoma; 8.01% (active) with SW-620 colon; 0.997% (active) in the experiment with MCF7 breast; -33.6% (active) in the experiment with HCT-116 colon. Also, the growth in the experiment with HCC-2998 colon is -38.9% (active); with KM12 colon, 8.69% (active).

Turning to `N#C/C(=C\c1cccc2cnccc12)n1nnc2cccc(F)c21`, the growth in the experiment on T-47D breast is 23.5%; in the experiment with BT-549 breast it was 17%; with MDA-MB-435 melanoma, 29%; in the experiment on SW-620 colon, 21.5%; in the experiment with MCF7 breast, 19.3%; in the experiment with HCT-116 colon it was 10.4%. The figures for the growth in the experiment on HCC-2998 colon and in the experiment on KM12 colon were 42.7% and 62.1%, respectively.

Regarding `CN1CCN(c2ccc(-c3cnc4c(-c5csc6ccccc56)cnn4c3)cc2)CC1`, the growth in the experiment with T-47D breast is -7.17% (active); in the experiment with BT-549 breast it was -39.3% (active); in the experiment with MDA-MB-435 melanoma it was -46.1% (active); in the experiment with SW-620 colon it was -5.95% (active); with MCF7 breast, -22.5% (active); in the experiment with HCT-116 colon it was -23.8% (active). Further, the growth with HCC-2998 colon was 24.8%; in the experiment on KM12 colon, -3.74% (active).

Consider `N#Cc1c(Nc2cccc(Cl)c2)sc(C(=O)c2cc3cc(Cl)ccc3o2)c1N`, for which the growth was 73.7% in the experiment on T-47D breast; 113% with BT-549 breast; 86.3% in the experiment on MDA-MB-435 melanoma; 18.2% in the experiment with SW-620 colon; 70.2% with MCF7 breast; 72.4% in the experiment on HCT-116 colon. Further, the growth is 105% with HCC-2998 colon and 34.5% in the experiment on KM12 colon.

On to `COc1cc(C(=O)c2cnc(-c3cccc4[nH]ccc34)[nH]2)cc(OC)c1OC`, for which the growth was 70.6% with T-47D breast; 40.2% in the experiment with BT-549 breast; -34.8% (active) in the experiment on MDA-MB-435 melanoma; 19.7% with SW-620 colon; 22.4% with MCF7 breast; -8.06% (active) in the experiment with HCT-116 colon. Further, the growth is 20.9% with HCC-2998 colon and 4.18% (active) in the experiment on KM12 colon.

As for `COc1ccc2sc3c(NCCCN(C)C)nc4ccccc4c3c(=O)c2c1`, the growth in the experiment on T-47D breast is 93.6%; in the experiment on BT-549 breast, 69.4%; with MDA-MB-435 melanoma, -46.9% (active); in the experiment on SW-620 colon, -77.2% (active); in the experiment with MCF7 breast, 41.5%; in the experiment with HCT-116 colon it was -88.7% (active). Moreover, the results for the growth in the experiment with HCC-2998 colon and in the experiment with KM12 colon were -90.8% (active) and -47.2% (active), respectively.

Turning to `[O-][n+]1c2ccccc2[n+]([O-])c2c3ccccc3[nH]c21`, the growth is 2.23% (active) with T-47D breast; 81.3% in the experiment with BT-549 breast; 110% with MDA-MB-435 melanoma; 45.4% with SW-620 colon; 19.4% in the experiment with MCF7 breast; 10.3% in the experiment on HCT-116 colon. For the same molecule, the results for the growth in the experiment on HCC-2998 colon and in the experiment with KM12 colon were 69.2% and 90.1%, respectively.

For `CCCCCCN(CCCCCC)c1ccc(/C=C2/SC(=O)NC2=O)c(C)c1`, the growth is 77.2% in the experiment on T-47D breast; 98.3% with BT-549 breast; 82.1% with MDA-MB-435 melanoma; 88.6% in the experiment on SW-620 colon; 79.2% in the experiment on MCF7 breast; 63.7% with HCT-116 colon. Moreover, the growth with HCC-2998 colon is 67.4%; in the experiment with KM12 colon, 80.3%.

`Oc1ccc(Cl)cc1Cc1cc(Cl)cc(Cl)c1O`: the growth in the experiment on T-47D breast is 40.7%; in the experiment on BT-549 breast, -11.4% (active); in the experiment with MDA-MB-435 melanoma, 15.4%; in the experiment on SW-620 colon, 28%; with MCF7 breast it was 60.1%; with HCT-116 colon, 37.1%. For the same molecule, the growth in the experiment on HCC-2998 colon was 70.6%; in the experiment on KM12 colon, 37.6%.

With `O=CN1N=C(c2ccc(Nc3ccnc4cc(Cl)ccc34)cc2)CC1c1ccccc1` (stereo not drawn), the growth with T-47D breast was 31.7%; with BT-549 breast, 39.1%; with MDA-MB-435 melanoma, 8.64% (active); in the experiment with SW-620 colon, 31.8%; in the experiment on MCF7 breast it was 18.2%; with HCT-116 colon it was 24%. In addition, the growth with HCC-2998 colon is 36.2%; in the experiment with KM12 colon, 35.9%.

For the molecule `CCc1nnc(NC(=O)c2nnn(-c3ccccc3)c2-c2ccco2)s1`, the growth in the experiment on T-47D breast is 85%; with BT-549 breast, 102%; in the experiment on MDA-MB-435 melanoma, 97.1%; in the experiment with SW-620 colon it was 98.5%; with MCF7 breast it was 78.6%; in the experiment on HCT-116 colon, 64.2%. Further, the growth was 110% with HCC-2998 colon and 96.9% in the experiment on KM12 colon.

Take `Cc1[nH]c(C(=O)Nc2ccc(C(=O)N3CCNCC3)cc2OC(C)C)c(Cl)c1Cl`: the growth in the experiment with T-47D breast is 64.1%; with BT-549 breast, 93%; in the experiment on MDA-MB-435 melanoma, 35.9%; with SW-620 colon it was -55.8% (active); in the experiment on MCF7 breast, 60%; in the experiment with HCT-116 colon it was 14.5%. The figures for the growth in the experiment on HCC-2998 colon and in the experiment with KM12 colon were -45.9% (active) and 50.9%, respectively.

The record behind these values is PubChem BioAssay (NCI).
